{
  "source": "ChEMBL document CHEMBL3433997",
  "about": "“St. Jude Leishmania screening dataset” (2016)",
  "type_in_all_cases": "functional",
  "key": {"[1]": {"biological_target": "Solute carrier family 2, facilitated glucose transporter member 1 (Homo sapiens) (UniProt P11166)", "sequence (P11166 whole entry)": "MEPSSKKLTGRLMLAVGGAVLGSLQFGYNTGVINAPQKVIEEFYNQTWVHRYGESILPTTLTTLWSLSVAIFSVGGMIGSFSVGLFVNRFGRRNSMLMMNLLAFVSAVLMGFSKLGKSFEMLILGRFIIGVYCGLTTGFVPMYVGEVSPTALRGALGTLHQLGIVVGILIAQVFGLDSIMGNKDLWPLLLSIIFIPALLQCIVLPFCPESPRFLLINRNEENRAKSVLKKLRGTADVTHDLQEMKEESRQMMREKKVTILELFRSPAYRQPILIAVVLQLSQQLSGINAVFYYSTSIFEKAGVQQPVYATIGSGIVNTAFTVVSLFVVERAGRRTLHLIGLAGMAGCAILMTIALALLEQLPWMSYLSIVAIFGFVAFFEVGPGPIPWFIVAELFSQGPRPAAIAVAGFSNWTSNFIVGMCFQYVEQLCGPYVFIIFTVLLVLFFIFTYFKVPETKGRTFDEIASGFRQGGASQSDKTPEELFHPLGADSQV", "test": "ST_JUDE_LEISH: Cytotoxicity at 2uM final concentration against transgenic Leishmania Mexicana promastigotes LmGLUT1 that are glucose transport deficient and complemented with the human glucose transporter GLUT1. Activity is measured by DNA content using SYBR green in vitro"}, "[2]": {"biological_target": "Hexose transporter 1 (Plasmodium falciparum) (UniProt O97467)", "test": "ST_JUDE_LEISH: Cytotoxicity at 2uM final concentration against transgenic Leishmania Mexicana promastigotes LmPfHT that are glucose transport deficient and complemented with the Plasmodium falciparum hexose transporter. Activity is measured by DNA content using SYBR green in vitro"}, "[3]": {"biological_target": "Glucose transporter (Leishmania mexicana) (UniProt O61059)", "test": "ST_JUDE_LEISH: Cytotoxicity at 2uM final concentration against transgenic Leishmania Mexicana promastigotes LmGT2 that are glucose transport deficient and complemented with the L. Mexicana glucose transporter 2. Activity is measured by DNA content using SYBR green in vitro"}},
  "note": "“And” between values parts separate entries of the source, which are not always exact repeats. Equal values may be shown once.",
  "data": [
    {"smiles": "O=C(C=C1c2ccccc2-c2ccccc21)NC1CCC(CN2CCC(c3c[nH]c4ccccc34)CC2)CC1", "note": "(stereo unspecified)", "values": [
      {"measurement": "inhibition", "setting": "[1]", "result": "0.2% and -2.16%"},
      {"measurement": "inhibition", "setting": "[2]", "result": "0.36% and -1.31%"},
      {"measurement": "inhibition", "setting": "[3]", "result": "-0.17% and -1.28%"}
    ]},
    {"smiles": "COC(=O)/C=C/C(=O)N[C@@H]1CC[C@@]2(O)[C@H]3Cc4ccc(O)c5c4[C@@]2(CCN3CC2CC2)[C@H]1O5", "values": [
      {"measurement": "inhibition", "setting": "[1]", "result": 4.79, "unit": "%"},
      {"measurement": "inhibition", "setting": "[2]", "result": 5.03, "unit": "%"},
      {"measurement": "inhibition", "setting": "[3]", "result": 6.57, "unit": "%"}
    ]},
    {"smiles": "COc1ccccc1CC(C)NCC(O)c1cccc(Cl)c1", "note": "(stereo unspecified)", "values": [
      {"measurement": "inhibition", "setting": "[1]", "result": -0.34, "unit": "%"},
      {"measurement": "inhibition", "setting": "[2]", "result": 4.23, "unit": "%"},
      {"measurement": "inhibition", "setting": "[3]", "result": 1.87, "unit": "%"}
    ]},
    {"smiles": "CN(c1cc(NC(=O)c2cccs2)ccn1)C1CCN(Cc2cccc(F)c2)CC1", "values": [
      {"measurement": "inhibition", "setting": "[1]", "result": 3.38, "unit": "%"},
      {"measurement": "inhibition", "setting": "[2]", "result": 3, "unit": "%"},
      {"measurement": "inhibition", "setting": "[3]", "result": 5.71, "unit": "%"}
    ]},
    {"smiles": "COc1ccc2[nH]cc(C3=CCN(CC4CC4C(=O)c4ccccc4)CC3)c2n1", "note": "(stereo unspecified)", "values": [
      {"measurement": "inhibition", "setting": "[1]", "result": 12.6, "unit": "%"},
      {"measurement": "inhibition", "setting": "[2]", "result": 14.6, "unit": "%"},
      {"measurement": "inhibition", "setting": "[3]", "result": 11.3, "unit": "%"}
    ]},
    {"smiles": "Fc1ccc2[nH]cc(CCN3CCC(CNCc4ccccc4)CC3)c2c1", "values": [
      {"measurement": "inhibition", "setting": "[1]", "result": 6.4, "unit": "%"},
      {"measurement": "inhibition", "setting": "[2]", "result": 5.46, "unit": "%"},
      {"measurement": "inhibition", "setting": "[3]", "result": 1.2, "unit": "%"}
    ]},
    {"smiles": "CC[C@H]1CN2CC[C@H]1C[C@H]2[C@H](O)c1cc(-c2ccc(SC)cc2)nc2ccc(OC)cc12", "values": [
      {"measurement": "inhibition", "setting": "[1]", "result": 4.44, "unit": "%"},
      {"measurement": "inhibition", "setting": "[2]", "result": 4.13, "unit": "%"},
      {"measurement": "inhibition", "setting": "[3]", "result": 7.64, "unit": "%"}
    ]},
    {"smiles": "COC(=O)c1ccc(CC(C)NCC(O)c2cccc(Oc3cccc(C(F)(F)F)c3)c2)cc1", "note": "(stereo unspecified)", "values": [
      {"measurement": "inhibition", "setting": "[1]", "result": 8.83, "unit": "%"},
      {"measurement": "inhibition", "setting": "[2]", "result": 6.86, "unit": "%"},
      {"measurement": "inhibition", "setting": "[3]", "result": 6.56, "unit": "%"}
    ]},
    {"smiles": "COc1ccc(CC(C)NCC(O)c2cccc(Cl)c2F)cc1", "note": "(stereo unspecified)", "values": [
      {"measurement": "inhibition", "setting": "[1]", "result": 1.96, "unit": "%"},
      {"measurement": "inhibition", "setting": "[2]", "result": -0.19, "unit": "%"},
      {"measurement": "inhibition", "setting": "[3]", "result": 0.32, "unit": "%"}
    ]},
    {"smiles": "Cc1[nH]c2c(C)cc(NS(C)(=O)=O)cc2c1C1CCN(CC2CCN(C(=O)/C=C/c3ccc(Cl)c(Cl)c3)CC2)CC1", "values": [
      {"measurement": "inhibition", "setting": "[1]", "result": 1.48, "unit": "%"},
      {"measurement": "inhibition", "setting": "[2]", "result": 3.63, "unit": "%"},
      {"measurement": "inhibition", "setting": "[3]", "result": 4.65, "unit": "%"}
    ]},
    {"smiles": "COc1cccc(CCNC(C)Cc2ccc(OCCCCOc3ccccc3)cc2)c1", "note": "(stereo unspecified)", "values": [
      {"measurement": "inhibition", "setting": "[1]", "result": 95, "unit": "%"},
      {"measurement": "inhibition", "setting": "[2]", "result": 96.3, "unit": "%"},
      {"measurement": "inhibition", "setting": "[3]", "result": 101, "unit": "%"}
    ]},
    {"smiles": "COc1cccc(C(=O)C2CC2CN2CC=C(c3c[nH]c4cccc(Br)c34)CC2)c1", "note": "(stereo unspecified)", "values": [
      {"measurement": "inhibition", "setting": "[1]", "result": 1.59, "unit": "%"},
      {"measurement": "inhibition", "setting": "[2]", "result": 1.08, "unit": "%"},
      {"measurement": "inhibition", "setting": "[3]", "result": -0.34, "unit": "%"}
    ]}
  ]
}
